The results in this text go back to PubChem BioAssay (NCATS).

Inconclusive results are not listed. A number with no mark means an inactive call. Active and inactive are the calls of the source. Calls follow the shape of the dose curve; as a rule, active = well fitted inhibition curve with a large enough effect; inconclusive = small, poorly fitted or top-dose-only effect; inactive = flat fitted curve, though single readings scatter.
Potency is read from the fitted curve at half-maximal effect.

In this assay the test system is Zika virus NS2B-NS3 protease (unlinked complex). The assay is described as follows: Confirmatory screen GU AMC qHTS for Zika virus inhibitors (AID 1347153). Also: nearly all actives have a fitted effect of over 70% in size.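 As to activity, negative = inhibition: percent inhibition with 0% = no inhibitor control and 100% = no enzyme control.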 Particulars: Recombinant NS2B-NS3 protease, AMC substrate fluorescence; series mostly up to 111 µM; activity, negative = inhibition: at the top concentration. An excerpt: Assay Submitters (PI): Avindra Nath, Ph.D., National Institute of Neurological Disorders and Stroke (NINDS), Bethesda, MD Radhakrishnan Padmanabhan, Ph.D., Georgetown University (GU), Washington D.C. Zika Virus causes congenital defects, including microcephaly and is associated with Guillain-Barre syndrome, eningoencephalitis and myelitis in infected adult. […] Using a target-based approach, we hope to establish a screening paradigm to uncover novel, cell-active NS2B-NS3 protease (Zika Virus) specific inhibitors from NCATS' collection of small molecules using qHTS. […] Active compounds in the primary screen are re-acquired and re-screened to confirm NS2B-NS3 protease inhibition. Early Translation Branch (ETB) National Center for Advancing Translational Sciences (NCATS), Rockville, MD National Institute of Health (NIH), Bethesda, Maryland
Materials: Padmanabhan lab provided the NS2B hydrophilic domain and NS3 protease domain in a noncovalent complex used for the unlinked assay. Control compound aprotinin is obtained from Thermo Scientific (#78432; Waltham, Massachusetts). NS2B-NS3 AMC substrate (Bz-Nle-Lys-Arg-Arg-AMC; Nle-KRR-AMC) purchased from Bachem (#I-1995; Torrance, CA). Ac-VKTGKR-AMC purchased from Genscript or Bachem, Ac-FAAGKR-AMC purchased from Genscript, Ac-GLVKRR-AMC purchased from Genscript, Ac-LKKR-AMC purchased from Genscript. GU AMC unlinked NS2B-NS3 protease qHTS protocol: Briefly, 3 microL of Zika virus unlinked NS2B-NS3 protease (25 nM for linked final concentration), in assay buffer (10 mM Tris-HCl pH 8.0 with 0.01% Tween 20) was dispensed into a 1,536-well solid-bottom black plate (Greiner Bio One, Monroe, NC). Twenty-three nL of compounds (final concentration range 7.28 nM to 114 microM) or control Aprotinin (final concentration range 3.47 nM to 114 microM) were transferred via Wako Pin-tool (Wako Automation, Richmond, VA). Samples were incubated (room temperature, protected from light) for 15 minutes followed by a 1 microL AMC substrate addition of (final concentration of 10 microM; Km = 18.3 µM). Plates were then read immediately on a ViewLux High-throughput CCD imager (PerkinElmer, Waltham, MA) equipped with standard UV fluorescence optics (340(30) nm excitation, 450(20) nm emission) then incubated (room temperature, protected from light) for 15 minutes (~20% conversion). The change in fluorescence intensity over the 15-minute reaction period was normalized against no-inhibitor and no-enzyme controls and the resulting percent inhibition data were fitted to a 4-parameter Hill equation. Aprotinin was used as the intraplate control.
As to `CC1=C(C(=O)OCc2ccccc2)C(c2ccc(-c3ccccc3)cc2)NC(=O)N1CCCCCC(=O)O` (stereo unspecified), the Potency was 31.2 µM (active).

`CCCCCCOc1cc2c(cc1N(C)c1ncc(C(=O)O)cn1)C(C)(C)CCC2(C)C`: the Potency is 35 µM (active).

On to `COc1cc(Nc2nc3ccccc3nc2NS(=O)(=O)c2ccc(NC(=O)c3ccc(OC)c(C)c3)cc2)cc(OC)c1`, for which the Potency was 11.1 µM (active).

For `CC1(C)CCC(C)(C)c2cc(C3(c4ccc(C(=O)O)cc4)OCCO3)ccc21`, the Potency is 39.3 µM (active).

For `N#CC(c1ccnc(OCc2ccc(CN3CCOCC3)cc2)n1)c1nc2ccccc2s1` (stereo unspecified), the “activity, negative = inhibition” value is -10.6%.

As to `O=C(O)Cc1ccc2oc(-c3ccc(NC(=O)/C=C/c4ccc(Br)cc4)c(F)c3)nc2c1`, the Potency was 13.9 µM (active).

On to `COc1ccc(C(=O)n2c(C)c(Cc3cccc(O[C@@H](C)C(=O)O)c3)c3cc(OC(F)(F)F)ccc32)cc1`, for which the Potency is 22.1 µM (active).

With `O=C(O)/C=C/c1ccc(-c2ccc(O)c(C34CC5CC(CC(C5)C3)C4)c2)cc1`, the Potency was 44.1 µM (active).

Consider `CCc1c(-c2ccccc2)c(-c2ccccc2)nn1-c1ccccc1-c1cccc(OCC(=O)O)c1`, for which the Potency is 27.8 µM (active).

Turning to `CC(C)c1cccc2c(-c3ccccc3)cc(-c3ccc(-c4ccc(C(=O)O)cc4)[nH]3)nc12`, the Potency is 49.4 µM (active).

For the compound `C=CC/C=C\C/C=C\CCCCCCCc1cccc(O)c1C(=O)O`, the Potency is 6.85 µM (active).
